Our source for the growth values is PubChem BioAssay (NCI).

Structures are written as SMILES. “And” between values parts separate entries of the source, which are not always exact repeats. Identical values can stand only once. Compounds without any hit were thinned out: in the full panel of roughly 83,000, 20% have a hit.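 Assay: single dose, 48 h. Readout: percent growth (0 = no net growth; negative = cell death). Active: <10.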 The source made the active and inactive calls.

Common to all, as to assay: NCI-60 one-dose screen, 48 h (100 = growth as untreated, 0 = no growth, -100 = all killed)
The subject of one test is HCT-15 colon. The conditions noted are these: 10 µM unless noted.
Another test relates to HT29 colon. The conditions noted are these: 10 µM unless noted.
Another test deals with SNB-75 CNS. The conditions noted are these: 10 µM unless noted.
The next test has as its system U251 CNS. The conditions noted are these: 10 µM unless noted.
The subject of another test is PC-3 prostate. The conditions noted are these: 10 µM unless noted.
For a further test, the system named is SK-MEL-5 melanoma. Conditions: 10 µM unless noted.
The subject of another test is UACC-62 melanoma. Conditions: 10 µM unless noted.
The next test has as its system SK-MEL-28 melanoma. The conditions noted are these: 10 µM unless noted.
In another test the test system is SK-MEL-2 melanoma. Conditions: 10 µM unless noted.
In a further test the test system is SN12C renal. Conditions: 10 µM unless noted.
A further test concerns UO-31 renal. Conditions: 10 µM unless noted.
The next test deals with TK-10 renal. The conditions noted are these: 10 µM unless noted.
Another test has as its system CAKI-1 renal. Conditions: 10 µM unless noted.
The subject of another test is A498 renal. The conditions noted are these: 10 µM unless noted.
In another test the test system is CCRF-CEM leukemia. Conditions: 10 µM.
In another test the test system is MOLT-4 leukemia. Conditions: 10 µM unless noted.
The subject of the next test is SNB-19 CNS. Conditions: 10 µM unless noted.
Another test concerns ACHN renal. Conditions: 10 µM unless noted.
For the next test, the system named is LOX IMVI melanoma. Conditions: 10 µM unless noted.
Another test relates to EKVX NSCLC. The conditions noted are these: 10 µM.

As for `CC(C)C(C)(C)c1ccc(O)cc1`, the growth in the test on HCT-15 colon is 105% (inactive); in the test with HT29 colon it was 102% (inactive); in the test with SNB-75 CNS, 97.8% (inactive); in the test with U251 CNS it was 102% (inactive); in the test with PC-3 prostate, 93.1% (inactive); in the test with SK-MEL-5 melanoma, 99.9% (inactive). Further, the growth in the test on UACC-62 melanoma was 101% (inactive); with SK-MEL-28 melanoma, 105% (inactive); in the test on SK-MEL-2 melanoma it was 104% (inactive); in the test on SN12C renal, 102% (inactive); in the test on UO-31 renal it was 98.1% (inactive); in the test on TK-10 renal, 107% (inactive). Besides, the growth in the test on CAKI-1 renal was 96.4% (inactive); with A498 renal, 102% (inactive); in the test on CCRF-CEM leukemia it was 105% (inactive); in the test on MOLT-4 leukemia, 106% (inactive).

Regarding `Cc1cc(-c2ccc(N=Nc3ccc4c(S(=O)(=O)O)cc(S(=O)(=O)O)c(N)c4c3O)c(C)c2)ccc1N=Nc1ccc2c(S(=O)(=O)O)cc(S(=O)(=O)O)c(N)c2c1O`, the growth with HCT-15 colon was 96.6% (inactive); with HT29 colon, 83.6% (inactive); in the test on SNB-75 CNS, 112% (inactive); with SNB-19 CNS it was 111% (inactive); in the test on U251 CNS, 97.6% (inactive); in the test on PC-3 prostate, 81.9% (inactive). For the same compound, the growth was 94.1% (inactive) with SK-MEL-5 melanoma; 77.3% (inactive) with UACC-62 melanoma; 120% (inactive) in the test on SK-MEL-28 melanoma; 112% (inactive) in the test on SK-MEL-2 melanoma; 99.1% (inactive) in the test with SN12C renal; 112% (inactive) with TK-10 renal. In addition, the growth with ACHN renal is 91.6% (inactive); in the test on CAKI-1 renal, 86.9% (inactive); in the test on A498 renal, 103% (inactive); in the test with CCRF-CEM leukemia, 85.7% (inactive).

Take `COc1cc(C(O)C2C(=O)OCC2C2(c3ccc4c(c3)OCO4)SCCCS2)cc(OC)c1OC` (stereo not given): the growth in the test on HCT-15 colon is 96.6% (inactive); in the test with HT29 colon it was 102% (inactive); with SNB-19 CNS, 96.4% (inactive); with U251 CNS, 100% (inactive); with PC-3 prostate, 84.1% (inactive); in the test on SK-MEL-5 melanoma, 99.1% (inactive). Moreover, the growth with UACC-62 melanoma was 87.5% (inactive); in the test on LOX IMVI melanoma, 92.1% (inactive); in the test on SK-MEL-28 melanoma, 108% (inactive); with SK-MEL-2 melanoma, 95.6% (inactive); with EKVX NSCLC, 88.7% (inactive); in the test with SN12C renal, 101% (inactive). Besides, the growth with TK-10 renal was 98.2% (inactive); in the test on ACHN renal, 103% (inactive); with CAKI-1 renal, 93.8% (inactive); in the test with CCRF-CEM leukemia, 98.2% (inactive); in the test on MOLT-4 leukemia, 94% (inactive).

Consider `Cc1ccc(S(=O)(=O)c2ccccc2)cc1`, for which the growth was 30.5% (inactive) in the test with HCT-15 colon; 6.22% (active) with HT29 colon; -19.3% (active) in the test with SNB-75 CNS; 43.4% (inactive) with SNB-19 CNS; 17.2% (inactive) in the test with U251 CNS; 30.7% (inactive) with PC-3 prostate. The growth with SK-MEL-5 melanoma is 23.7% (inactive); in the test with UACC-62 melanoma, 63.4% (inactive); with SK-MEL-28 melanoma, 59.6% (inactive); in the test on SK-MEL-2 melanoma, 38.6% (inactive); in the test with SN12C renal, 50.4% (inactive); with TK-10 renal, 51.6% (inactive). The growth in the test with CAKI-1 renal was 25.4% (inactive); in the test with CCRF-CEM leukemia, 11.5% (inactive); in the test on MOLT-4 leukemia, 32.5% (inactive).

With `CCCCCCCCCCCCCCCCC(C(=O)O)C(O)(CC(=O)O)C(=O)O` (stereo not given), the growth with HCT-15 colon is 105% (inactive) and 66.4% (inactive); in the test on HT29 colon it was 93.9% (inactive) and -31.8% (active); in the test with SNB-75 CNS, 98.8% (inactive) and -58.3% (active); in the test on SNB-19 CNS it was 110% (inactive) and 15% (inactive); with U251 CNS, 101% (inactive) and 8.93% (active); in the test with PC-3 prostate it was 110% (inactive) and 19.8% (inactive). Further, the growth in the test on SK-MEL-5 melanoma was 107% (inactive); in the test on UACC-62 melanoma, 108% (inactive) and -70.3% (active); in the test with SK-MEL-28 melanoma, 108% (inactive); with SK-MEL-2 melanoma, 95.4% (inactive) and -42.9% (active); in the test with SN12C renal, 110% (inactive) and 17.4% (inactive); with UO-31 renal, 98.7% (inactive) and 59.3% (inactive). In addition, the growth in the test on TK-10 renal is 94.1% (inactive) and 34% (inactive); in the test on CAKI-1 renal, 103% (inactive) and 74.9% (inactive); in the test with A498 renal it was 113% (inactive); with CCRF-CEM leukemia it was 2.43% (active); in the test with MOLT-4 leukemia it was 90.3% (inactive) and 1.35% (active).

Regarding `CC1CCC(C(C)C)C(NNC(N)=O)C1` (stereo not given), the growth is 112% (inactive) in the test with HCT-15 colon; 102% (inactive) in the test on HT29 colon; 102% (inactive) in the test on SNB-75 CNS; 98.4% (inactive) with SNB-19 CNS; 92.4% (inactive) in the test on U251 CNS; 86.2% (inactive) in the test on PC-3 prostate. Moreover, the growth with SK-MEL-5 melanoma was 102% (inactive); in the test on LOX IMVI melanoma, 100% (inactive); in the test with SK-MEL-28 melanoma it was 120% (inactive); in the test on SK-MEL-2 melanoma, 107% (inactive); in the test on SN12C renal it was 101% (inactive); with TK-10 renal, 105% (inactive). Besides, the growth in the test on CAKI-1 renal was 98.9% (inactive); in the test with CCRF-CEM leukemia it was 106% (inactive); in the test with MOLT-4 leukemia, 113% (inactive).

In the case of `O=c1[nH]cnc2c1ncn2C1OC(CO)C(O)C1O` (stereo not given), the growth is 135% (inactive) and 124% (inactive) and 110% (inactive) in the test on HCT-15 colon; 116% (inactive) and 109% (inactive) with HT29 colon; 115% (inactive) and 99.9% (inactive) and 98.8% (inactive) in the test with SNB-75 CNS; 99.5% (inactive) and 106% (inactive) and 93.5% (inactive) with SNB-19 CNS; 108% (inactive) and 110% (inactive) and 102% (inactive) with U251 CNS; 89.3% (inactive) and 81.6% (inactive) and 98.8% (inactive) in the test with PC-3 prostate. In addition, the growth in the test with SK-MEL-5 melanoma is 106% (inactive) and 109% (inactive) and 107% (inactive); with UACC-62 melanoma, 96.1% (inactive) and 106% (inactive) and 98.6% (inactive); in the test on SK-MEL-28 melanoma, 113% (inactive) and 116% (inactive) and 118% (inactive); in the test on SK-MEL-2 melanoma it was 110% (inactive); in the test with SN12C renal it was 99.8% (inactive) and 121% (inactive) and 96.1% (inactive); in the test on UO-31 renal, 113% (inactive) and 102% (inactive) and 55.3% (inactive). Further, the growth in the test on TK-10 renal was 113% (inactive) and 114% (inactive) and 106% (inactive); in the test on ACHN renal it was 116% (inactive) and 109% (inactive) and 105% (inactive); with CAKI-1 renal, 113% (inactive) and 95.3% (inactive) and 63.4% (inactive); in the test on CCRF-CEM leukemia it was 99.5% (inactive) and 90.3% (inactive) and 69.9% (inactive); in the test on MOLT-4 leukemia, 93% (inactive) and 76% (inactive) and 105% (inactive).

With `Fc1ccc([I+]c2ccc(F)cc2)cc1`, the growth is 94.3% (inactive) in the test with HCT-15 colon; 38.2% (inactive) in the test on HT29 colon; 80% (inactive) in the test on SNB-75 CNS; 70% (inactive) in the test with SNB-19 CNS; 66.4% (inactive) in the test on U251 CNS; 63.5% (inactive) with PC-3 prostate. Besides, the growth is 52.2% (inactive) with SK-MEL-5 melanoma; 82.5% (inactive) with UACC-62 melanoma; 95.8% (inactive) in the test on SK-MEL-28 melanoma; 68.8% (inactive) in the test with SK-MEL-2 melanoma; 92.9% (inactive) in the test with SN12C renal; 74.6% (inactive) in the test with UO-31 renal. Further, the growth in the test with TK-10 renal was 71.2% (inactive); with CAKI-1 renal, 61.2% (inactive); in the test with CCRF-CEM leukemia it was 48.2% (inactive); in the test on MOLT-4 leukemia, 54.8% (inactive).

Consider `CCCCCCCCCCCCCCCc1ccc(N)c(OC2OC(CO)C(O)C(O)C2O)c1` (stereo not given), for which the growth in the test on HCT-15 colon is 98.4% (inactive); in the test on HT29 colon it was 103% (inactive); in the test with SNB-19 CNS it was 101% (inactive); in the test with U251 CNS it was 89.7% (inactive); with PC-3 prostate it was 58.3% (inactive); with SK-MEL-5 melanoma it was 111% (inactive). For the same compound, the growth with UACC-62 melanoma is 76.3% (inactive); in the test with LOX IMVI melanoma, 86.3% (inactive); in the test with SK-MEL-28 melanoma it was 112% (inactive); in the test on SK-MEL-2 melanoma it was 80.6% (inactive); in the test with SN12C renal, 87.6% (inactive); with TK-10 renal it was 113% (inactive). In addition, the growth in the test with ACHN renal is 86.1% (inactive); in the test with CCRF-CEM leukemia, 5.48% (active); in the test on MOLT-4 leukemia, 60.8% (inactive).

For `CC(C)(O)C(=O)O`, the growth in the test on HCT-15 colon is 105% (inactive); in the test with HT29 colon, 104% (inactive); in the test with SNB-75 CNS it was 94.6% (inactive); with SNB-19 CNS it was 103% (inactive); in the test on U251 CNS, 97.9% (inactive); in the test with PC-3 prostate, 98.2% (inactive). Also, the growth in the test on SK-MEL-5 melanoma is 103% (inactive); in the test with UACC-62 melanoma, 103% (inactive); in the test with SK-MEL-28 melanoma it was 104% (inactive); in the test with SK-MEL-2 melanoma, 112% (inactive); with SN12C renal, 102% (inactive); in the test with TK-10 renal, 98.9% (inactive). In addition, the growth with ACHN renal was 104% (inactive); in the test on CAKI-1 renal, 101% (inactive); in the test with A498 renal, 103% (inactive); with MOLT-4 leukemia, 108% (inactive).
